Results filed as inconclusive are left out. Where a call stands in place of a potency, no number is given. Active and inactive are the calls of the source. The call rests on the fitted dose curve; in most records, active means well fitted inhibition curve with a large enough effect; inconclusive means small, poorly fitted or top-dose-only effect; inactive means flat fitted curve, though single readings scatter.
Potency means the concentration at half of the fitted maximal effect.

The test system of the experiment is CP203. Description: qHTS profiling for inhibitors of Plasmodium falciparum proliferation (AID 504749). Further: nearly all actives have a fitted effect of over 60% in size. The settings on record: P. falciparum in erythrocytes, SYBR Green DNA, 72 h; series mostly up to 28.7 µM. From the text:
NIH National Institute of Allergy and Infectious Diseases [NIAID] NIH Chemical Genomics Center [NCGC] MLPCN Grant: None Assay Provider: Xinzhuan Su, NIAID NCGC Assay Overview: Plasmodium falciparum is a virulent malarial parasite that kills 1-2 million people worldwide each year. Transmitted by mosquitoes, the sporozoite form of the parasite enters the blood stream to infect hepatocytes, where they become merozoites that infect red blood cells (erythrocytes). Within erythrocytes, merozoites begin a […] cycle of growth and division, after which the parasite is released to infect new red blood cells. Gametocytes, which form within erythrocytes as well, circulate in the bloodstream and are ingested by the mosquito, thereby completing the life cycle. To profile malarial isolates for differential chemical responses and to identify inhibitors of malarial growth, an assay that measures P. falciparum growth and replication within erythrocytes was employed. This assay uses a DNA binding fluorescent dye (SYBR Green) to detect parasite DNA following cell lysis. Because mature erythrocytes lack DNA, only Plasmodium-derived DNA is detected.
NCGC Assay Protocol Summary: The SYBR Green viability assay was adapted from a method described previously (Plouffe et al., 2008). For screening 3 ul culture medium was dispensed into 1536 well black clear bottom plates (Aurora Biotechnologies) using a Multidrop Combi (Thermo Fisher Scientific Inc.), 23 nL compounds in DMSO were added by a pin tool (Kalypsys), and 5 ul of erythrocytes infected with P. falciparum (0.3% parasitemia, 2.5% hematocrit final concentration) were added. The plates were incubated at 37 C in a humidified incubator in 5% CO2 for 72 h, and 2 ul lysis buffer (20 mM Tris HCl, 10 mM EDTA, 0.16% saponin, 1.6% triton X, 10X SYBR Green I supplied as 10,000X […] by Invitrogen) was added to each well. The plates were mixed for 25 sec with gentle shaking and incubated overnight at room temperature in the dark. The following morning, fluorescence intensity at 485(14) nm excitation and 535(25) nm emission wavelengths was measured on an EnVision (Perkin Elmer) plate reader. Plate reads were normalized relative to the control inhibitor (0.29 uM artemisinin) and vehicle (DMSO) wells present on each plate and then corrected by an algorithm using vehicle-only control plates at the beginning and end of the compound plate stack.
For orientation: qHTS replaces the single test concentration by a dilution series.
On to `C=CCc1ccccc1OCC(O)CNC(C)C` (stereo not given), for which the Potency is 10.7 µM (active).

As for `CCCCCN(CCCCC)C(=O)C(CCC(=O)O)NC(=O)c1ccc(Cl)c(Cl)c1` (stereo not given), the Potency entry was “inactive”. In the case of `CCNC(=O)N1CCN(CCCC(c2ccc(F)cc2)c2ccc(F)cc2)CC1` it was 6.75 µM (active); in that of `CC(N=C(NC#N)Nc1ccncc1)C(C)(C)C` (stereo not given), “inactive”; in that of `CCN(CC)CCOCCOC(=O)C1(c2ccccc2)CCCC1`, 6.75 µM (active). Then `O=C(O)CP(=O)(O)O`, with “inactive”; and `CN(C)CCN(Cc1cccs1)c1ccccn1`, with 12 µM (active); and `NC(Cc1ccc(Cl)cc1)C(=O)O` (stereo not given), with “inactive”. Then `CSc1ccc(C(=O)c2[nH]c(=O)[nH]c2C)cc1`, with “inactive”; and `CCCN(CCC)CCc1cccc2c1CC(=O)N2`, with “inactive”; and `C[N+](C)(C)CCOC(N)=O`, with “inactive”. Turning to `CCCOc1ccccc1-c1nc2n[nH]nc2c(=O)[nH]1`, the Potency entry was “inactive”. In the case of `CCCC(C(=O)OCCN(CC)CC)(c1ccccc1)c1ccccc1`, the Potency was 12 µM (active). Consider `COc1cc2c(cc1OC)-c1cc(=Nc3c(C)cc(C)cc3C)n(C)c(=O)n1CC2`, for which the Potency was 7.57 µM (active). In the case of `Cc1nc2c([nH]1)c(=O)n(C)c(=O)n2Cc1ccco1` it was “inactive”; in that of `COc1ccc([C@@H]2Sc3ccccc3N(CCN(C)C)C(=O)[C@@H]2OC(C)=O)cc1`, “inactive”; in that of `COC(=O)[C@@H](N)Cc1ccc(O)c(O)c1`, “inactive”.

Regarding `OC(CCN1CCCCC1)(c1ccccc1)C1CCCCC1` (stereo not given), the Potency entry was “inactive”.

Turning to `NS(=O)(=O)c1cc2c(cc1Cl)NC(C1CC3C=CC1C3)NS2(=O)=O` (stereo not given), the Potency entry is “inactive”.

`CCn1cc(C(=O)O)c(=O)c2cc3c(cc21)OCO3`: the Potency entry is “inactive”.

`Brc1c(NC2=NCCN2)ccc2nccnc12`: the Potency entry is “inactive”. In the case of `OCCN1CCN(CCCN2c3ccccc3C=Cc3ccccc32)CC1` it was 6.75 µM (active); in that of `CN(C)CCCN1c2ccccc2Sc2ccccc21`, 4.05 µM (active); in that of `CCN(CC)CC(=O)Nc1c(C)cccc1C`, “inactive”. Then `NC(=Nc1ccccc1)Nc1ccccc1`, with “inactive”; and `CN(C)C(=O)Oc1ccc[n+](C)c1`, with “inactive”; and `CC1=C(C)C(=O)C(CCCCC#CCCCC#CCO)=C(C)C1=O`, with 15.1 µM (active). Regarding `Cc1ccc(Cl)c(Nc2ccccc2C(=O)O)c1Cl`, the Potency result was “inactive”.

For the molecule `CCN1CCC[C@H]1CNC(=O)c1c(O)c(Cl)cc(Cl)c1OC`, the Potency result is “inactive”.

Consider `NC(=O)c1ncn([C@@H]2O[C@H](CO)[C@@H](O)[C@H]2O)c1O`, for which the Potency result is “inactive”. On to `NC/C=C/C(=O)O`, for which the Potency result was “inactive”.

Take `C[N+](C)(C)CCOC(=O)CCC(=O)OCC[N+](C)(C)C`: the Potency result was “inactive”. In the case of `CC(C)(Oc1ccc(CCNC(=O)c2ccc(Cl)cc2)cc1)C(=O)O` it was “inactive”. In the case of `Cc1scc2c1N(C(=O)CN1CCN(C)CC1)c1ccccc1NC2=O` it was “inactive”. In the case of `CCOC(=O)c1cnc2c(cnn2CC)c1NN=C(C)C` it was “inactive”. Turning to `OCCN1CCN(CC/C=C2/c3ccccc3Sc3ccc(C(F)(F)F)cc32)CC1`, the Potency was 9.53 µM (active). In the case of `CC(=O)OCC1=C(C(=O)O)N2C(=O)[C@@H](NC(=O)Cc3cccs3)[C@H]2SC1` it was “inactive”; in that of `NCCCNCCSP(=O)(O)O`, “inactive”; in that of `O=C(O)CCCCCCCC(=O)O`, “inactive”. Then `CNC1(C)C2CCC(C2)C1(C)C` (stereo not given), with “inactive”.

The record behind these values is PubChem BioAssay (NCATS).
